Experimental findings from PubChem BioAssay (EPA / NIEHS) are described below.

Each structure is given as a SMILES string. Inconclusive results are not listed. The source holds several records for some structures; these can differ, active in one and inactive in another. Active and inactive are the calls of the source. Rule for the calls: active = hit-call score of the fitted dose curve at least 0.9, where 1 is the maximum; inconclusive = response in the unintended direction; inactive = score below 0.9. Peptide text beside a SMILES is read from it.

As usually defined, the AC50 is the concentration at which the activity in the assay is half-maximal.

The assay is described as follows: TOX21_p53_BLA_p2_viability: Viability Assessment in the Tox21 HCT-116 p53 Agonism Beta-lactamase Assay, Phase 2 (AID 2283591).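 Note: compound exposure lasted 16 h at 37 °C; actives lower the ATP signal meaning cytotoxicity.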 In short, it runs like this: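 Cytotoxicity readout: CellTiter-Glo ATP luminescence, 30 min at room temperature, after the beta-lactamase read. Cells were HCT116 exposed 16 h at 37C to compounds pin-transferred at 217-fold dilution from DMSO stocks.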
As for `CCCCCCCOC(=O)c1ccc(O)cc1`, the AC50 is 44.8 µM (active) and the compound was classed as inactive.
Regarding `N#CC1(N)CCCCC1`, the compound was classed as inactive.
Regarding `O=C(O)/C=C/c1ccccc1`, the compound was called inactive.
For the compound `Oc1ccc(/C=C/c2cc(O)cc(O)c2)cc1`, the call was inactive.
Still for that read-out and setting: in the case of `CCN1CCCC1=O` it was “inactive”; in that of `CCCCCCCCCC(C)=O`, “inactive”; in that of `CC(C)(C)C1CCC(=O)CC1`, “inactive”.
Consider `N=C1C=CC(=C(c2ccc(N)cc2)c2ccc(N)cc2)C=C1`, for which the outcome was inactive.
On the same count and under the same terms, in the case of `CC(C)(c1ccccc1)c1ccc(Nc2ccc(C(C)(C)c3ccccc3)cc2)cc1` it was “inactive”.
In the case of `CC(C)c1ccc(O)c(C(C)C)c1`, the outcome was inactive.
Turning to `COC(=O)[C@H](Cc1ccccc1)NC(=O)[C@@H](N)CC(=O)O` (H-Asp-Phe-OMe), the outcome was inactive.
On the same count and under the same terms, in the case of `CCCCNS(=O)(=O)c1ccccc1` it was “inactive”; in that of `C=C(C)OC(C)=O`, “inactive”.
As for `O=C(Cl)c1ccc(C(=O)Cl)cc1`, the compound was classed as inactive.
In the case of `COc1ccc(-c2coc3cc(O)cc(O)c3c2=O)cc1`, the AC50 is 68.5 µM (active) and the outcome was inactive.
Consider `CC(=O)CCC=C(C)C`, for which the outcome was inactive.
As for `CC(C)CC(=O)OCc1ccccc1`, the outcome was inactive.
On to `O=C(O)c1ccc2c(c1)C(=O)OC2=O`, for which the call was inactive.
Turning to `CC(CC(C)C)=NO`, the outcome was inactive.
With `CC1OC(=O)C(C)OC1=O` (centres undefined), the outcome was inactive.
On the same count and under the same terms, in the case of `O=C(Oc1ccccc1)c1ccccc1C(=O)Oc1ccccc1` it was “inactive”.
As to `CCCCCCCCCCCCCC(=O)OC(C)C`, the call was inactive.
For the compound `N#Cc1ccc(C2CCCc3cncn32)cc1` (centres undefined), the compound was called inactive.
As for `CC1=C(O)C(=O)C(C)O1` (centres undefined), the call was inactive.
On the same count and under the same terms, in the case of `CC(C)c1cccc(C(C)C)c1N` it was “inactive”.
Turning to `O=C(Nc1ccccc1)c1cc(Cl)ccc1O`, the AC50 is 12.9 µM (active).
With `CC(C)[N+](C)(CCOC(=O)C1c2ccccc2Oc2ccccc21)C(C)C`, the compound was classed as inactive.
